# From PubChem BioAssay
# Activity calls are given as the source filed them.
# Key:
# Albumin (Bos taurus) = Albumin (Bos taurus) (UniProt P02769); assay: bovine serum albumin binders on microarray, profiling panel, artefact control for SMM control protein annotation, biochemical, small-molecule microarray, Alexa647 label, 635/667 nm fluorescence (AID 1118); details: BSA-A647 binding, fluorescence 635 nm, higher = more signal;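 note: score merges 667 nm emission intensity and signal-to-noise per printed compound spot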
# Sequence of Albumin (Bos taurus) (P02769 whole entry, looked up): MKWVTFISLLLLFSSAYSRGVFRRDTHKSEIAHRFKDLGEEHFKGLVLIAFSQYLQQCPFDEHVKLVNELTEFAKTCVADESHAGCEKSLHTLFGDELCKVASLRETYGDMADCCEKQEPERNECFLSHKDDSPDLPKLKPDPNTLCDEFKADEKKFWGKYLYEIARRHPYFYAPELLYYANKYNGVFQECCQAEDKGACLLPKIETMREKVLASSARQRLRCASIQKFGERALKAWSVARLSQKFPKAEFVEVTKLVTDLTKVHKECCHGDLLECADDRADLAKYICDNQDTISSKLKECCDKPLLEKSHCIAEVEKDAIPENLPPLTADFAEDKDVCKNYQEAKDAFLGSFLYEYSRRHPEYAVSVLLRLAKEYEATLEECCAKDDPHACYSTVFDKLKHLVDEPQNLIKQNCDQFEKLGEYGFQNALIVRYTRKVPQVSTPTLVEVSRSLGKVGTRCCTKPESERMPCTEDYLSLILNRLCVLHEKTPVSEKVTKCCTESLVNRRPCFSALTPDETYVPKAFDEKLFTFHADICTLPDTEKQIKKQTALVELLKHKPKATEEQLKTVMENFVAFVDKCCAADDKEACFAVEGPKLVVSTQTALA
# [1] = small-molecule microarray binders of probe aXIP, primary screen, biochemical, NeuroSMM set, 635/667 nm fluorescence (AID 1119); details: higher = more signal, called active from +8 up or from −8 down;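 note: probe is the protein aXip251-270 applied at 1 µg/mL to compound-printed slides; binding of probe to printed compounds measured as 667 nm fluorescence plus signal to noise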
# [2] = small-molecule binders of probe aNOTCH3, primary screen, biochemical, small-molecule microarray, 635/667 nm fluorescence (AID 1120); details: higher = more signal;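 note: probe is a biotin-tagged antibody raised against NOTCH3 rather than NOTCH3 protein; score merges spot fluorescence near 667 nm with spot signal to noise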
# [3] = small-molecule binders of probe aNOTCH2, primary screen, biochemical, small-molecule microarray, 635/667 nm fluorescence (AID 1121); details: higher = more signal;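 note: score merges feature fluorescence read at 667 nm with its signal to noise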
# [4] = molecular target: Carbonic anhydrase 2 (Homo sapiens) (UniProt P00918); assay: CAII small-molecule binders, profiling panel, biochemical, small-molecule microarray, Alexa647-labelled CAII (AID 1122); details: CAII-A647 binding fluorescence, higher = more signal
# [5] = COS7 lysate on small-molecule microarray, probe aHis, 635 nm (AID 1123); details: COS7 cell lysate, fluorescence, higher = more signal;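 note: z-score combines 667nm fluorescence intensity with signal-to-noise per printed compound spot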
# [6] = compound binding in COS7 lysate, probe aLAP1, primary screen, cell lysate, small-molecule microarray (AID 1124); details: probe aLAP1, fluorescence, higher = more signal;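 note: lysate comes from COS7 cells expressing LAP1 and is applied at 0.3 µg/mL; score merges spot fluorescence near 667 nm with signal-to-noise over triplicate slides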
# Sam68 (KHDRBS1) = assay: Sam68 small-molecule binders, primary screen, biochemical, small-molecule microarray, 635 nm fluorescence (AID 1125); details: small-molecule microarray binding, higher = more signal;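 note: score merges 667 nm channel intensity with signal to noise over triplicate slides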
# [7] = tested on: Chordin-like protein 2 (CHRDL2); assay: CHRDL2 small-molecule binders, primary screen, biochemical, small-molecule microarray, 635 nm fluorescence (AID 1126); details: small-molecule microarray binding, fluorescence 635 nm; higher = more signal;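 note: printed compound slides probed with Chrdl2 protein at 4 µg/mL for 1 h at 4 C; score merges 667 nm emission intensity with signal to noise over three replicate slides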
# [8] = molecular target: Concanavalin-A (Canavalia ensiformis) (UniProt P02866); assay: ConA small-molecule binders, primary screen, artefact control for SMM control protein annotation, biochemical, small-molecule microarray, Alexa647 label, 635 nm (AID 1127); details: ConA-A647 binding fluorescence, higher = more signal;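 note: z combines 667 nm emission intensity with signal-to-noise across three replicate slides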
# Sequence of Concanavalin-A (Canavalia ensiformis) (P02866 whole entry, looked up): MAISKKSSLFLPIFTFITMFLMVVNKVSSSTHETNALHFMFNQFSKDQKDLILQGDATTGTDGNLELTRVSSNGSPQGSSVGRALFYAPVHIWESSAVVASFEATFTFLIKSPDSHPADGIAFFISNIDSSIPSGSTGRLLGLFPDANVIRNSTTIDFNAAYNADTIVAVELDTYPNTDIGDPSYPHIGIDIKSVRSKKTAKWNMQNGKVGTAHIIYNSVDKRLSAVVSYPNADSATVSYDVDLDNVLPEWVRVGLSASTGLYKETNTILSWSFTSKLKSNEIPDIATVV
# [9] = anti-His antibody binders, primary screen, artefact control for SMM control protein annotation, biochemical, small-molecule microarray, 635 nm fluorescence (AID 1128); details: anti-His Alexa647 antibody binding, higher = more signal;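 note: score merges feature fluorescence with signal-to-noise for each printed compound spot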
# [10] = tested on: Human papillomavirus type 1a E7 protein (residues 1-88); assay: HPV1a E7 small-molecule binders, primary screen, biochemical, small-molecule microarray, residues 1-88, 635 nm (AID 1129); details: small-molecule microarray binding, fluorescence 635 nm; higher = more signal
# [11] = molecular target: Focal adhesion kinase 1 (Homo sapiens) (UniProt Q05397); assay: small-molecule microarray binders of FAK, primary screen, biochemical, 635/667 nm fluorescence, BSA, DTT (AID 1130); details: PTK2 binding, 635 nm fluorescence, higher = more signal;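 note: composite of spot emission at 667 nm and signal to noise over triplicate slides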
# Sequence of Focal adhesion kinase 1 (Homo sapiens) (Q05397 whole entry, looked up): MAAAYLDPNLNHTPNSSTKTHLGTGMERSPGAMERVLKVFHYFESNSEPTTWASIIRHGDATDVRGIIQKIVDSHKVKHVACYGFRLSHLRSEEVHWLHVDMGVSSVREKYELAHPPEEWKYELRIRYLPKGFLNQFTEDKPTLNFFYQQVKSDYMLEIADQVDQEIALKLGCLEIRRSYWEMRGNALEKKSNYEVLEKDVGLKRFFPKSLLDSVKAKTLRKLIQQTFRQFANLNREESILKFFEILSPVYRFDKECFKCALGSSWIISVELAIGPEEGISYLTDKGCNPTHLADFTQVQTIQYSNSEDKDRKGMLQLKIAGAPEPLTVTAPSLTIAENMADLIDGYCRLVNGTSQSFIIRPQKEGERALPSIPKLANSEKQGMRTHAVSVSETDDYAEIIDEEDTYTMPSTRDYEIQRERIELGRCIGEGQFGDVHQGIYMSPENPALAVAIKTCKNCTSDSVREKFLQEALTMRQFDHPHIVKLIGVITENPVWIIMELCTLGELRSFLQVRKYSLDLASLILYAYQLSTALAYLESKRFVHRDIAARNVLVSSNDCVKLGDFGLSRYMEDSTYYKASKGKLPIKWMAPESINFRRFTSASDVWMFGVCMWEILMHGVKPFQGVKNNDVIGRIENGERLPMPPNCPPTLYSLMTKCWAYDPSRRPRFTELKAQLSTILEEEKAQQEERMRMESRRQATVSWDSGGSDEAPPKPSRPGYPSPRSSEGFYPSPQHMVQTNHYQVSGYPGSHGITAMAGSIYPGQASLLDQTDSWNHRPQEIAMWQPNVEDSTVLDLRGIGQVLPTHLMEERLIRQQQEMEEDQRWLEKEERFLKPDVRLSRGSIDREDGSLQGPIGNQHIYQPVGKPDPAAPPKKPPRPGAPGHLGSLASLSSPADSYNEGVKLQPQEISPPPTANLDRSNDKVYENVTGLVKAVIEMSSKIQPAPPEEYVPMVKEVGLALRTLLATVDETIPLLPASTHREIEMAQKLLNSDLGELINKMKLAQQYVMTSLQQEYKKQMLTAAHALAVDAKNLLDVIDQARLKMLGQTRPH
# [12] = tested on: Fibrinogen (Alexa647-labelled); assay: fibrinogen binders on compound microarrays, profiling panel, artefact control for SMM control-protein annotation, biochemical, small-molecule microarray, 635/667 nm fluorescence (AID 1131); details: fibrinogen-A647 binding fluorescence, higher = more signal;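 note: z-score merges 667 nm fluorescence with per-spot signal-to-noise over triplicate slides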
# [13] = molecular target: Follistatin (Homo sapiens) (UniProt P19883); assay: follistatin binders on small-molecule microarrays, primary screen, biochemical, small-molecule microarray, 635/667 nm fluorescence (AID 1132); details: FST binding, 635 nm fluorescence, higher = more signal
# Sequence of Follistatin (Homo sapiens) (P19883 whole entry, looked up): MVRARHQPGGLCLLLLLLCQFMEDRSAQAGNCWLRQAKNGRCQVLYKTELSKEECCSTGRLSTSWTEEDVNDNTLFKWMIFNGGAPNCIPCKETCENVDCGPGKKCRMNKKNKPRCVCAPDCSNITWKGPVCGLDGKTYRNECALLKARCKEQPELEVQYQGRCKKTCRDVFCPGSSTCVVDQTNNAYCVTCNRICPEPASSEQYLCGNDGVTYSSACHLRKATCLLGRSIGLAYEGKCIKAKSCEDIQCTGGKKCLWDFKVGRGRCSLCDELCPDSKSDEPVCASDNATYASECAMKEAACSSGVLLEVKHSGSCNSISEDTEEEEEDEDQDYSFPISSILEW
# [14] = molecular target: Fibroblast growth factor 2 (Homo sapiens) (UniProt P09038); assay: FGF2 binders on small-molecule microarrays, primary screen, biochemical, small-molecule microarray, 635/667 nm fluorescence (AID 1133); details: small-molecule microarray binding, FGF2, fluorescence 635/667; higher = more signal
# Sequence of Fibroblast growth factor 2 (Homo sapiens) (P09038 whole entry, looked up): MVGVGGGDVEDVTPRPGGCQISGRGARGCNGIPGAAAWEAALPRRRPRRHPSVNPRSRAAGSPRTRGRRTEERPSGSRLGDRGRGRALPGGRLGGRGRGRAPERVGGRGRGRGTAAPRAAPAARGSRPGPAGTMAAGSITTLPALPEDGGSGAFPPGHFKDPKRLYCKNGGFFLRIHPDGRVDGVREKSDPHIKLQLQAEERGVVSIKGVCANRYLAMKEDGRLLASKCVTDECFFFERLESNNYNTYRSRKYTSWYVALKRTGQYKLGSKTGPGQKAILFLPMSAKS
# [15] = mitochondrial membrane potential change in A549 cells, profiling panel, cell-based, JC-1 fluorescence, basal, 24 h, 100 nL (AID 1138); details: higher = more signal;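 note: A549 lung adenocarcinoma cells under basal conditions with no added stimulus; test concentration not given here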
# Lefty1 = Lefty1 binders on small-molecule microarrays, primary screen, biochemical, small-molecule microarray, 635/667 nm fluorescence (AID 1139); details: small-molecule microarray binding, fluorescence 635/667; higher = more signal
# [16] = tested on: wheat germ agglutinin (Triticum aestivum), Alexa647-labelled; assay: wheat germ agglutinin binders on compound microarrays, profiling panel, artefact control for SMM control-protein annotation, biochemical, small-molecule microarray, 635/667 nm fluorescence (AID 1140); details: WGA-A647 binding, 635 nm fluorescence, higher = more signal;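 note: score merges 667 nm feature emission with signal to noise over triplicate slides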
# [17] = molecular target: Luciferin 4-monooxygenase (Photinus pyralis) (UniProt P08659); assay: firefly luciferase enzyme inhibitors, primary screen, biochemical, luminescence, purified enzyme, 2006 set (AID 1141); details: SteadyGlo luminescence, 30 min, higher = more signal, called active from +8 up or from −8 down;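 note: cell-free assay with purified firefly luciferase at 100 ng per well in PBS; test concentration not given here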
# Sequence of Luciferin 4-monooxygenase (Photinus pyralis) (P08659 whole entry, looked up): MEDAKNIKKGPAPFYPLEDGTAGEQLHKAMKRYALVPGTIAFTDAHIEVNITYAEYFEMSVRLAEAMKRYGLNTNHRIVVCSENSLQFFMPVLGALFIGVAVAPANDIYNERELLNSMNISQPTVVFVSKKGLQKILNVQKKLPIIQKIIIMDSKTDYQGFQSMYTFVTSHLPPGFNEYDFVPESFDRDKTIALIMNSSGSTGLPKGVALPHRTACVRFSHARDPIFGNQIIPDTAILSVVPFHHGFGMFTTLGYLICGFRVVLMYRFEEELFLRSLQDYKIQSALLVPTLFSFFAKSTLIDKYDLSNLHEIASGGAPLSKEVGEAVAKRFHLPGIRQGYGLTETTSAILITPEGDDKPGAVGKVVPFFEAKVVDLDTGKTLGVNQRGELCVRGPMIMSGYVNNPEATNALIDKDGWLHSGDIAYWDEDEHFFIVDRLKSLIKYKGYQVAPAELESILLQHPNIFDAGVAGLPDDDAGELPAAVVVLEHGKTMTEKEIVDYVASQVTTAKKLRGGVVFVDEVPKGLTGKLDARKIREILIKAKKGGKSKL
SMILES,composite z-score (Albumin (Bos taurus)),composite Z-score [1],composite z-score [2],composite z-score [3],composite z-score [4],composite z-score [5],composite z-score [6],composite z-score (Sam68 (KHDRBS1)),composite z-score [7],composite z-score [8],composite z-score [9],composite z-score [10],composite z-score [11],composite z-score [12],composite z-score [13],composite z-score [14],z-score [15],composite z-score (Lefty1),composite z-score [16],z-score [17]
C=C(C)[C@@H]1CC=C(C(O)C2C=CC3C(=O)N(C4CCCCC4)C(=O)C3N2Nc2ccc(OC)cc2)CC1 (stereo not given in full),0.902,0.494 (inactive),0.323,-0.141,0.59,2.54,0.273,1.29,0.0811,1.09,0.736,1.21,0.589,1,1.17,0.723,0.677,0.606,0.46,-0.392 (inactive)
C/C=C/[C@@H](CCn1cc([C@H](O)c2ccccc2)nn1)[Si](C)(C)c1ccc(OC)cc1,-0.91,2.17 (inactive),-0.367,-0.195,-0.105,1.15,0.614,-0.123,0.0697,-0.333,0.0974,-0.253,0.0213,-0.267,-0.673,-0.62,0.947,-0.337,0.418,0.273 (inactive)
CCOC(=O)C1=CC[C@@H](c2ccc(N(CC)CC)cc2)N(S(=O)(=O)c2ccc(C)cc2)[C@H]1c1ccc([N+](=O)[O-])cc1,0.682,0.38 (inactive),0.0116,-0.0097,0.473,-0.507,0.769,0.317,-0.724,0.588,0.479,0.836,0.718,0.403,-0.35,-1.18,1.53,-0.863,0.516,0.719 (inactive)
C#CCOC(=O)N[C@H](C=CCCCC)c1ccccc1,1.02,0.33 (inactive),0.0077,0.0964,0.88,3.67,0.711,0.199,-0.0017,0.0429,1.33,0.95,0.4,0.762,-0.101,-0.204,0.59,-1.09,0.817,0.597 (inactive)
C[N+](C)(C)CCCCCCNC(=O)[C@@H]1C[C@@H]2C(=O)NCC(=O)N2[C@@H]1c1cccc(OCCO)c1,-0.205,0.605 (inactive),-0.0338,-0.14,0.656,1.1,-0.426,0.73,1.31,1.15,1.4,0.044,1.18,0.615,1.38,1.33,-0.842,1.28,0.571,0.801 (inactive)
C=CCOc1ccc([C@@H]2CC=C(C(=O)OCC)[C@H](c3cccc(Br)c3)N2S(=O)(=O)c2ccc(C)cc2)cc1,0.64,0.0809 (inactive),0.032,-0.0784,-0.125,0.491,0.11,0.099,0.314,0.709,-0.296,0.0511,-0.209,-0.161,0.199,-0.0901,3.89,-0.109,0.268,0.594 (inactive)
Cc1ccc(S[C@]2(C(=O)NCCN3CCOCC3)CC(=O)N(C3Cc4ccccc4C3)[C@@H]2c2ccc(CO)cc2)cc1,0.0022,0.39 (inactive),-0.159,-0.0745,0.66,2.08,0.0297,0.151,-0.373,0.152,1.22,0.0419,0.82,-0.778,-0.135,-0.592,0.161,-1.47,-0.278,0.54 (inactive)
O=C1O[C@@H](c2ccccc2)[C@@H](c2ccccc2)N2[C@@H](c3ccc(O)cc3)[C@]3(C(=O)Nc4ccc(C#CC5=CCCCC5)cc43)[C@@H](C(=O)Nc3nc4ccccc4s3)[C@H]12,0.787,-0.199 (inactive),0.887,0.47,0.58,2.03,0.784,1.29,0.842,1.1,1.15,1.22,0.32,0.852,1.25,1.35,-1.8,1.54,1.32,-1.34 (inactive)
C=CC[C@@]1(C(=O)NCCN2CCOCC2)N=C(c2ccc(OCCCO)cc2)O[C@@H]1c1ccccc1,0.262,-0.288 (inactive),0.291,-0.0907,0.673,2.52,0.871,1.12,1.4,0.608,0.432,1.24,0.49,0.755,1.46,1.73,-0.185,1.55,0.978,-0.43 (inactive)
CCCC=C(CCC)[C@@H](NS(=O)(=O)CC)c1ccccc1,0.929,-0.112 (inactive),0.096,-0.0194,0.532,1.68,0.177,1.29,-0.462,1.04,0.365,1.18,0.655,0.976,0.322,0.152,-1.72,-0.346,0.265,2.1 (inactive)
